Compounds with a hit are over-represented: about 2.9% of the library has one in this group of screens.
Mtb FBA inh – inhibits M. tuberculosis FBA enzyme; AID 588726; purified M. tuberculosis FBA, fluorescence read-out; inhibition, % at 1 µM; 360,000 compounds, 2.3% hits; in the data active = inhibition above about 27%;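 also: 0% = vehicle and 100% = reference inhibitor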
Target sequence (P9WQA3 whole entry, looked up): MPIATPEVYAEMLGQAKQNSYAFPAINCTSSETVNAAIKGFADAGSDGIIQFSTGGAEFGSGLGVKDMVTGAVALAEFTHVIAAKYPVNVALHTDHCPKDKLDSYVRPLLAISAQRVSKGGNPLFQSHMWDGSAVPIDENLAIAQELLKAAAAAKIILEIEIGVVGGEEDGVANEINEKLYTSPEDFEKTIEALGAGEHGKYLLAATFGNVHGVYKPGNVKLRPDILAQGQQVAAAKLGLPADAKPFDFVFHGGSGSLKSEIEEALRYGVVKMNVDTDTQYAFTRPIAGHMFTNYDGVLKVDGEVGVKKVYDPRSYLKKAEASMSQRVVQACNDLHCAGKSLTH
GDH-TPI counter – GDH-TPI coupled enzyme inhibition counter-screen. inhibition, % at 4.8 µM. GDH-TPI coupled enzyme counterscreen, NADH absorbance. 360,000 compounds, 1.2% hits; in the data active = inhibition above about 30%;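 also: 0% = DMSO wells and 100% = wells lacking the enzyme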
FadD28 binding – inhibitors of Mycobacterium tuberculosis FadD28 bisubstrate binding | inhibition, % at 12.5 µM | FadD28 bisubstrate probe binding, fluorescence polarization | 360,000 compounds, 0.22% hits; in the data active = inhibition above about 8.5%, passing the limit was not always enough
Mtb BioA inh – inhibitors of Mycobacterium tuberculosis BioA enzyme | purified M. tuberculosis BioA enzyme, plate reader | inhibition, % at 9.99 µM | 360,000 compounds, 0.096% hits; in the data active = inhibition above about 40%
Mtb hypoxia rep – reduces hypoxia-regulated biosensor signal in M. tuberculosis | M. tuberculosis hypoxia-regulated fluorescent reporter, fluorescence | fluorescence inhibition, % (concentration not given with the values) | 300,000 compounds, 0.1% hits | AID 1159583; in the data active = fluorescence inhibition mostly above about 23%, no sharp cut-off; inactive = mostly below about 17%
The depositor's hits bear a star.

For CC(=O)Nc1ccc2nc(NC(=O)c3cccs3)sc2c1 the results were Mtb FBA inh -2, GDH-TPI counter 53*, FadD28 binding -4, Mtb BioA inh 1 and Mtb hypoxia rep 23.
`Cc1nn(C)c(C)c1/C=C1/SC(=S)NC1=O` gave Mtb FBA inh -3, GDH-TPI counter 35*, FadD28 binding 1, Mtb BioA inh -4 and Mtb hypoxia rep -26.
Screening Cc1ccc(Nc2cc(C)nc3c(C)cccc23)cc1 returned Mtb FBA inh 1, GDH-TPI counter 32*, FadD28 binding -1, Mtb BioA inh 6 and Mtb hypoxia rep 8.
Screening COc1ccc2sc(-c3ccc(S(C)(=O)=O)cc3)c(C(=O)NCCCN3CCCC3=O)c2c1 returned Mtb FBA inh 5, GDH-TPI counter 32*, FadD28 binding 1, Mtb BioA inh -1 and Mtb hypoxia rep 0.
Screening O=C(C[C@H]1C[C@H](C(=O)N2CCOCC2)[C@@]2(CCC3CCCC3)c3[nH]c4cc(-c5ccco5)ccc4c3CCN2C1=O)NCCN1CCOCC1 returned Mtb FBA inh 41*, GDH-TPI counter 12, FadD28 binding -1, Mtb BioA inh -2 and Mtb hypoxia rep -14.
Screening CCc1ccc(Nc2cnn(C34CC5CC(CC(CC(=O)O)(C5)C3)C4)c(=O)c2Cl)cc1 returned Mtb FBA inh 3, GDH-TPI counter 16, FadD28 binding -1, Mtb BioA inh 1 and Mtb hypoxia rep 3.
Screening Cc1ccc(CNc2nc3ccccc3n2C)o1 returned Mtb FBA inh -1, GDH-TPI counter 5, FadD28 binding -1, Mtb BioA inh -2 and Mtb hypoxia rep -3.
COc1ccc(C2/C(=C(/O)c3ccccc3)C(=O)C(=O)N2c2ccccn2)cc1OC (stereo not given) was read as Mtb FBA inh -2, GDH-TPI counter 5 and FadD28 binding -3.
COc1ccc(C(=O)NCC(=O)N/N=C/C(C)=C/c2ccco2)cc1OC was read as Mtb FBA inh -2, GDH-TPI counter 41*, FadD28 binding -1 and Mtb BioA inh -1.
For COc1ccc(-c2c(-c3cc(OC)cc(OC)c3)n(C)c3ccc(-c4cccc5[nH]ccc45)cc23)cc1 the results were Mtb FBA inh 121*, GDH-TPI counter 28, FadD28 binding -2, Mtb BioA inh -3 and Mtb hypoxia rep 14.
Screening COCC(=O)N(C)C[C@H]1Oc2ncc(-c3ccc(C#N)cc3)cc2C(=O)N([C@@H](C)CO)C[C@@H]1C returned Mtb BioA inh 4.
`CC(=O)N(C)C[C@H]1Oc2cc(C#CC(C)(C)O)ccc2S(=O)(=O)N([C@@H](C)CO)C[C@@H]1C` gave Mtb BioA inh 24.
`O=C(Nc1cccc(-c2cnc3ccccc3n2)c1)c1ccco1` gave Mtb FBA inh 0, GDH-TPI counter 20, FadD28 binding -2 and Mtb hypoxia rep 1.
Screening Cc1cccc(NC(=O)Cn2c(=O)oc3ccccc32)n1 returned Mtb FBA inh 2, GDH-TPI counter 4, FadD28 binding 20*, Mtb BioA inh 2 and Mtb hypoxia rep 4.
`COc1ccc(/C=C2\SC(=O)N(CC(=O)NCCCn3ccnc3)C2=O)cc1` gave Mtb FBA inh -2, GDH-TPI counter 43*, FadD28 binding 1, Mtb BioA inh -1 and Mtb hypoxia rep 3.
Screening CCCc1nnc(NC(=O)C(=O)NCCN(C)C)s1 returned Mtb FBA inh 2, GDH-TPI counter 31*, FadD28 binding 1 and Mtb BioA inh -1.
For COc1ccc(/C=C2\SC(=O)N(CCNC(=O)C3=COCCO3)C2=O)cc1 the results were Mtb FBA inh 2, GDH-TPI counter 31*, FadD28 binding 0, Mtb BioA inh -1 and Mtb hypoxia rep -15.
`CS(=O)(=O)c1ccc(-c2sc3ccccc3c2C#CCCO)cc1` gave Mtb FBA inh 17, GDH-TPI counter 32*, FadD28 binding -4, Mtb BioA inh -1 and Mtb hypoxia rep 5.
`O=C(NN=Cc1cn(Cc2cccc(F)c2)c2ccccc12)c1cc(O)cc(O)c1` gave Mtb hypoxia rep 14.
`Cc1ccc(-n2c(C)cc(C=C(C#N)C#N)c2C)cc1` gave Mtb FBA inh -1, GDH-TPI counter 39*, FadD28 binding 1 and Mtb BioA inh -2.
Screening CCCNC(=O)c1c(C)cc(=O)oc1C returned Mtb FBA inh 1, GDH-TPI counter 47*, FadD28 binding 0, Mtb BioA inh -2 and Mtb hypoxia rep 6.
`COc1cccc(NC(=O)Nc2ccncc2)c1` gave Mtb FBA inh -4, GDH-TPI counter -5, FadD28 binding -1 and Mtb hypoxia rep 4.
For CC(=O)Nc1ccc(S(=O)(=O)Nc2nc3ccccc3nc2N2CCc3ccccc3C2)cc1 the results were Mtb FBA inh 12, GDH-TPI counter 22, FadD28 binding -2, Mtb BioA inh 2 and Mtb hypoxia rep 4.
`Cc1ccccc1-c1nc(NCC2CC2)nc2ccsc12` gave Mtb FBA inh 25, GDH-TPI counter 5, FadD28 binding -4 and Mtb BioA inh 0.
For CN(C)/C=C/C(=O)c1ccccc1 the results were Mtb FBA inh -7, GDH-TPI counter 49*, FadD28 binding -1, Mtb BioA inh -3 and Mtb hypoxia rep -4.
O=C1CCCc2nc(N3CCCCC3)sc21 was read as Mtb FBA inh 1, GDH-TPI counter 32*, FadD28 binding -3 and Mtb BioA inh 0.
COC(=O)c1sc(NC(=O)c2ccc(C)o2)nc1C was read as Mtb FBA inh 0, GDH-TPI counter 35*, FadD28 binding -2 and Mtb hypoxia rep 11.
For CCOC(=O)C(C#N)=CN1CCNc2ccccc21 the results were Mtb FBA inh 2, GDH-TPI counter 31*, FadD28 binding -1, Mtb BioA inh 1 and Mtb hypoxia rep 12.
`Cc1cc(C(=O)NN=C/C=C/c2ccccc2)n[nH]1` gave Mtb hypoxia rep -9.
For Cc1cc(N2CCN(C(=O)c3cccs3)CC2)c(F)cc1[N+](=O)[O-] the results were Mtb FBA inh -4, GDH-TPI counter 38*, FadD28 binding -3, Mtb BioA inh 4 and Mtb hypoxia rep -1.
O=c1c2ccccc2sc2ccc(NCCCN3CCOCC3)cc12 was read as Mtb FBA inh 7, GDH-TPI counter 2, FadD28 binding 1, Mtb BioA inh -1 and Mtb hypoxia rep 10.
COCC(=O)N(C[C@@H]1N[C@@H](CO)[C@H]1c1ccc(C2=CCCC2)cc1)C(C)C was read as Mtb BioA inh -2.
Screening COc1cc(-c2cc(C(=O)NCc3ccco3)c3ccccc3n2)cc(OC)c1OC returned Mtb FBA inh -2, GDH-TPI counter 14, FadD28 binding -3, Mtb BioA inh 1 and Mtb hypoxia rep -3.
Screening CCCC(=O)Nc1ccc2c(c1)C(=O)N(C)[C@H]1CC[C@@H](CC(=O)Nc3cn(C)nc3C)O[C@H]1CO2 returned Mtb BioA inh -1.
`FC(F)(F)c1cc(-c2cccs2)nc2ncnn12` gave Mtb FBA inh active, GDH-TPI counter 11, FadD28 binding 0, Mtb BioA inh 1 and Mtb hypoxia rep 1.

From PubChem
